Records with an inconclusive call do not appear. Active and inactive are the calls of the source. How the source made its calls, unless noted: active means hit-call score of the fitted dose curve at least 0.9, where 1 is the maximum; inactive means score below 0.9.
What was measured:
[1] = CCTE_Shafer_MEA_acute_cross_correlation_HWHM: CCTE's Neural Acute Assay for Cross Correlation at Half Width at Half Maximum, Shafer Lab (AID 2284026);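 further: spontaneous network firing of rat primary cortical neurons on multiwell microelectrode arrays; percent change per well from pre-dose baseline in spike cross-correlogram half width; hits are a decrease in cross-correlogram half width relative to DMSO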
Outline: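 Rat primary cortical neurons on 48-well MEA plates; 40-min baseline and 40-min post-exposure recordings at 37 C on DIV 13 or 15, compounds 0.03-40 uM. Spikes detected at 8x rms noise; percent change in cross-correlogram HWHM per well vs baseline.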

[2] = CCTE_Shafer_MEA_acute_synchrony_index: CCTE's Neural Acute Assay for Synchrony, Shafer Lab (AID 2284027);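 further: network synchrony index of spontaneous spiking in primary rat cortical neurons on MEAs; fitted for loss of signal so actives lower synchrony relative to DMSO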
Outline: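 Acute exposure of rat primary cortical neurons (DIV 13 or 15) at 0.03-40 uM. Synchrony index, 40 min before vs after, as % change relative to DMSO control.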

[3] = CCTE_Mundy_HCI_hN2_NOG_NeuriteCount: CCTE's Neurite Outgrowth Assay in human hN2 cells for Neurite Count, Mundy Lab (AID 2284219; active means hit-call score of the fitted dose curve at least 0.9, where 1 is the maximum)
Outline: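 In this morphology assay, hNP1-derived neurons received test chemical 2 h post-plating and were fixed two days later in warm paraformaldehyde/sucrose containing Hoechst 33342. Neurites, labelled by rabbit anti-βIII-tubulin (1:800) and Alexa Fluor-488 (1:500), were counted automatically.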

[4] = CCTE_Mundy_HCI_hN2_NOG_NeuriteLength: CCTE's Neurite Outgrowth Assay in human hN2 cells for Neurite Length, Mundy Lab (AID 2284220; active means hit-call score of the fitted dose curve at least 0.9, where 1 is the maximum)
Outline: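 Read-out is neurite length from high-content imaging of βIII-tubulin/Alexa Fluor-488-labelled neurons, referenced to DMSO controls.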

Measured: outcome

CC1(C)S[C@@H]2[C@H](NC(=O)[C@H](N)c3ccc(O)cc3)C(=O)N2[C@H]1C(=O)O
inactive: all assays above
